Assay [1] in a line: sensitizers of A549 cells to miR-34 induction, primary screen, imaging, A549 dox-inducible miR-34, nuclei and caspase counts (AID 1347080). The conditions noted are these: A549 miR-34 inducible, Hoechst nuclei count, 48 h.
The nature of assay [2]: survival rescue of mitochondrial mutant cells in low glucose, primary screen, MELAS cybrids, Rieske KO mouse fibroblasts, CellTiter-Glo (AID 1508586;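 active = mean z-score across replicates of 1.96 or higher in either the MELAS or the Rieske mutant cell line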;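 also: z relative to plate mean and SD of compound and empty wells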).
Assay [3] deals with NAD(+) hydrolase SARM1 (Homo sapiens) (UniProt Q6SZW1). The assay is described as follows: SARM1 TIR NADase inhibitors, cell lysate, NAD-Glo luminescence (AID 1508614;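 active = compound whose remaining NAD level is above about 45 nM, limit read from the data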;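 also: higher remaining NAD means stronger inhibition of SARM1 NADase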). The conditions noted are these: SAM-TIR HEK293T lysate NADase, at 1 µM, stronger effect = higher value.
The target in assay [4] is Mitogen-activated protein kinase 7 (Homo sapiens) (UniProt Q13164). As to the kind of experiment: ERK5 transactivation activators in reporter cells, primary screen, cell-based, HTS (AID 1508626;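 active = luciferase signal above three times the same-plate solvent-only control wells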;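 also: luciferase driven by Gal4-ERK5 fusion binding five Gal4 sites before minimal TATA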). The settings on record: HeLa Gal4-ERK5 transactivation, 18 h, at 5 µM, stronger effect = higher value.
The mark [5] stands for this setting: stronger effect = lower value, cell number ratio, induced over uninduced.
[6] abbreviates: measured here: relative caspase fold change +Dox/-Dox.
The mark [7] stands for this setting: measured here: total cells with miR-34 induction, stronger effect = lower value.
Setting [8] is: measured here: total cells without miR-34 induction.
[9] abbreviates: MELAS cybrid survival, CellTiter-Glo 48 h, stronger effect = higher value.
The mark [10] stands for this setting: Rieske KO mouse fibroblast survival, CellTiter-Glo 72 h.

The record followed here is PubChem BioAssay.

The structures appear in SMILES notation. Several values for one entry are separate records, joined by “and”; a condition that tells them apart may be missing. Identical values can stand only once. Activity calls are given as the source filed them.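 The calls were made as follows, unless noted: active = compounds whose cell count with miR-34 switched on is under 0.7 times the count with it off; inactive = the rest.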

Mitogen-activated protein kinase 7 (Homo sapiens), sequence (Q13164 whole entry, looked up, the tested form may be a part): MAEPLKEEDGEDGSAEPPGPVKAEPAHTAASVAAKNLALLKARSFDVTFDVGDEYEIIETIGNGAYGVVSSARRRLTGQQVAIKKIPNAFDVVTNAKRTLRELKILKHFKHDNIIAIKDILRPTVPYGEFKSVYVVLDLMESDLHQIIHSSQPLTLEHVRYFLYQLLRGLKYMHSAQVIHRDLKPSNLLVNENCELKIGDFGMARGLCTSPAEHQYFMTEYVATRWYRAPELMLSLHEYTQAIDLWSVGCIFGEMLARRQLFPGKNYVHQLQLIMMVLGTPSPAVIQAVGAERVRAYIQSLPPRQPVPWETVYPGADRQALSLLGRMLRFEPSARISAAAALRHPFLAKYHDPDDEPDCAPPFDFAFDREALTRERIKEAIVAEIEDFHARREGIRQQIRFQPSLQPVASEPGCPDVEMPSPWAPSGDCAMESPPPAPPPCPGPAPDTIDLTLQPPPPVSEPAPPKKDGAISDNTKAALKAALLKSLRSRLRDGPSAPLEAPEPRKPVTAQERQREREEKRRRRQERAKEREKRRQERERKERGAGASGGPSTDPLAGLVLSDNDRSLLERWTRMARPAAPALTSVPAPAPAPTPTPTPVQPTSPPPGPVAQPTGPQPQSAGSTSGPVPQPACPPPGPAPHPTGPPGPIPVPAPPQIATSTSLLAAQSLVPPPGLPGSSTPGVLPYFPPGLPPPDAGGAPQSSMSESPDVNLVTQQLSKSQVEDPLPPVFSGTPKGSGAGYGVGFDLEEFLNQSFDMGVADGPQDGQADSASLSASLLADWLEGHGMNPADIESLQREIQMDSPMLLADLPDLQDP
NAD(+) hydrolase SARM1 (Homo sapiens), sequence (Q6SZW1 whole entry, looked up, the tested form may be a part): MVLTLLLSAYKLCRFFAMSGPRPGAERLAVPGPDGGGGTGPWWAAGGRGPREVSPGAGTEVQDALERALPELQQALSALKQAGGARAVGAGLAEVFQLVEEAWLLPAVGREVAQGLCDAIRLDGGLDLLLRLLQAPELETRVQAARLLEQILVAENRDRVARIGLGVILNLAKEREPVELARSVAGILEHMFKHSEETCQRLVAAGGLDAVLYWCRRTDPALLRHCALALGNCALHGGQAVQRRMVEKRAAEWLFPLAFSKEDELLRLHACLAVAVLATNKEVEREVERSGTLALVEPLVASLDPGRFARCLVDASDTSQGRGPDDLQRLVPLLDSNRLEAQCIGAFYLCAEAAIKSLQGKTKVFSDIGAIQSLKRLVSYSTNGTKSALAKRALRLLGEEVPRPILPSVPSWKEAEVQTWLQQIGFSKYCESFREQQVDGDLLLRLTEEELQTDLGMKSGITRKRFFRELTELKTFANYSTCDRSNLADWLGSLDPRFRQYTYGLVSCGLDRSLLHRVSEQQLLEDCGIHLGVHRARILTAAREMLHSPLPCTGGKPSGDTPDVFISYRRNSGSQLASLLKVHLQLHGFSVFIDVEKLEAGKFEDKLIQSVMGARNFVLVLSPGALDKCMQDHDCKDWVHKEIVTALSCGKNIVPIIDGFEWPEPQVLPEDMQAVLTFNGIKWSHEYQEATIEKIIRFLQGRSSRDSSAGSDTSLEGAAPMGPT

For `CN1CCOC(c2ccccc2)c2ccccc2C1` (centres undefined), the fold change in assay [1] (setting [5]) was 0.979 (inactive) and 0.925 (inactive); in assay [1] (setting [6]) it was 1.1 and 3.08. For the same molecule, the cell count was 8830 and 11200 in assay [1] (setting [7]); 9020 and 12100 in assay [1] (setting [8]). Moreover, the z-score is 0.332 (inactive) in assay [2] (setting [9]) and 0.617 in assay [2] (setting [10]). Moreover, the remaining NAD in assay [3] is 10 nM (inactive). Further, the luciferase signal in assay [4] was 120 AU (inactive).

For the molecule `CN1CCN(C(c2ccccc2)c2ccccc2)CC1`, the fold change in assay [1] (setting [5]) was 0.854 (inactive) and 1.14 (inactive) and 0.917 (inactive); in assay [1] (setting [6]) it was 1.3 and 0.825 and 1.5. For the same molecule, the cell count in assay [1] (setting [7]) is 8120 and 9280 and 11100; in assay [1] (setting [8]), 9500 and 8140 and 12100. For the same molecule, the z-score in assay [2] (setting [9]) is -0.157 (inactive) and 0.0064 (inactive); in assay [2] (setting [10]), -0.181 and 0.467. Further, the remaining NAD in assay [3] was 10 nM (inactive). In addition, the luciferase signal in assay [4] is 124 AU (inactive).

`CN(C)CCOC(=O)C(c1ccccc1)C1(O)CCCC1` (centres undefined): the fold change is 0.97 (inactive) and 0.896 (inactive) in assay [1] (setting [5]); 0.779 and 1.74 in assay [1] (setting [6]). Further, the cell count in assay [1] (setting [7]) was 9700 and 10300; in assay [1] (setting [8]), 10000 and 11500. For the same molecule, the z-score in assay [2] (setting [9]) was 0.757 (inactive); in assay [2] (setting [10]), 0.693. For the same molecule, in assay [3], the remaining NAD was 10 nM (inactive). The luciferase signal in assay [4] is 104 AU (inactive).

Turning to `CCCCC(CC)CN=C(N)NC(N)=NCCCCCCN=C(N)NC(N)=NCC(CC)CCCC` (centres undefined), the fold change in assay [1] (setting [5]) is 0.778 (inactive); in assay [1] (setting [6]) it was 1.43. The cell count in assay [1] (setting [7]) is 389; in assay [1] (setting [8]), 500. The z-score in assay [2] (setting [9]) is -2.81; in assay [2] (setting [10]), 8.3. The remaining NAD in assay [3] was 10 nM (inactive). The luciferase signal in assay [4] is 88 AU (inactive).

As for `O=C(O)c1ccccc1C(=O)Nc1ccc(S(=O)(=O)Nc2nccs2)cc1`, the fold change is 0.914 (inactive) and 0.897 (inactive) in assay [1] (setting [5]); 1.08 and 2.76 in assay [1] (setting [6]). The cell count in assay [1] (setting [7]) is 8730 and 11300; in assay [1] (setting [8]), 9550 and 12600. Also, the z-score is 0.52 (inactive) in assay [2] (setting [9]) and 0.0843 in assay [2] (setting [10]). Moreover, the remaining NAD in assay [3] was 10 nM (inactive). Further, the luciferase signal in assay [4] was 92 AU (inactive).

`O=C1c2ccccc2C(=O)C1c1ccccc1`: the fold change in assay [1] (setting [5]) is 0.851 (inactive) and 1.01 (inactive) and 0.873 (inactive); in assay [1] (setting [6]), 1.04 and 0.811 and 1.49. The cell count in assay [1] (setting [7]) was 8760 and 1750 and 10200; in assay [1] (setting [8]) it was 10300 and 1740 and 11700. Also, the z-score is -0.152 (inactive) and 0.54 (inactive) in assay [2] (setting [9]); -0.0639 and -0.0998 in assay [2] (setting [10]). In assay [3], the remaining NAD was 10 nM (inactive). Besides, the luciferase signal in assay [4] was 52 AU (inactive).

In the case of `CCOC(=O)c1ccc(N)cc1`, the fold change was 0.793 (inactive) and 0.945 (inactive) and 0.848 (inactive) in assay [1] (setting [5]); 1.13 and 0.443 and 0.967 in assay [1] (setting [6]). Further, the cell count in assay [1] (setting [7]) is 7670 and 8350 and 9530; in assay [1] (setting [8]), 9660 and 8840 and 11200. For the same molecule, the z-score in assay [2] (setting [9]) was -0.198 (inactive) and -0.244 (inactive); in assay [2] (setting [10]), -0.136 and -0.658. Besides, the remaining NAD in assay [3] is 10 nM (inactive). The luciferase signal in assay [4] is 112 AU (inactive).

As for `Cc1c(N(C)C)c(=O)n(-c2ccccc2)n1C`, the fold change in assay [1] (setting [5]) is 0.875 (inactive) and 0.837 (inactive); in assay [1] (setting [6]) it was 1.16 and 0.645 and 2.71. The cell count is 7950 and 7780 and 11100 in assay [1] (setting [7]); 9080 and 9290 and 12700 in assay [1] (setting [8]). Also, the z-score in assay [2] (setting [9]) was -0.0296 (inactive) and -0.452 (inactive); in assay [2] (setting [10]) it was -0.137 and 0.114. Further, in assay [3], the remaining NAD is 10 nM (inactive). The luciferase signal in assay [4] was 60 AU (inactive).

As to `CCC(Cc1c(I)cc(I)c(N)c1I)C(=O)O` (centres undefined), the fold change in assay [1] (setting [5]) was 0.941 (inactive) and 0.781 (inactive); in assay [1] (setting [6]) it was 0.773 and 3.75. The cell count was 9300 and 9110 in assay [1] (setting [7]); 9880 and 11700 in assay [1] (setting [8]). The z-score in assay [2] (setting [9]) was 0.0916 (inactive); in assay [2] (setting [10]) it was -0.459. The remaining NAD in assay [3] was 10 nM (inactive). In addition, the luciferase signal in assay [4] is 56 AU (inactive).

On to `Cn1c([N+](=O)[O-])cnc1COC(N)=O`, for which the fold change is 0.949 (inactive) and 0.998 (inactive) and 0.92 (inactive) in assay [1] (setting [5]); 0.814 and 0.524 and 4.33 in assay [1] (setting [6]). The cell count was 9230 and 8250 and 11400 in assay [1] (setting [7]); 9730 and 8270 and 12400 in assay [1] (setting [8]). Besides, the z-score in assay [2] (setting [9]) was -0.153 (inactive) and -0.082 (inactive); in assay [2] (setting [10]), -0.129 and 0.703. For the same molecule, the remaining NAD in assay [3] was 10 nM (inactive). Further, in assay [4], the luciferase signal is 108 AU (inactive).

Consider `C[C@H](N)[C@H](O)c1cccc(O)c1`, for which the fold change was 0.936 (inactive) and 0.834 (inactive) in assay [1] (setting [5]); 1.15 and 3.09 in assay [1] (setting [6]). Moreover, the cell count is 9120 and 10800 in assay [1] (setting [7]); 9740 and 13000 in assay [1] (setting [8]). The z-score was 0.835 (inactive) in assay [2] (setting [9]) and 0.306 in assay [2] (setting [10]). Besides, the remaining NAD in assay [3] was 10 nM (inactive). Further, in assay [4], the luciferase signal is 40 AU (inactive).

`C[N+]12CCC(CC1)C(OC(=O)C(O)(c1ccccc1)c1ccccc1)C2` (centres undefined): the fold change in assay [1] (setting [5]) was 0.841 (inactive) and 0.859 (inactive); in assay [1] (setting [6]), 1.4 and 1.29. Further, the cell count in assay [1] (setting [7]) is 8530 and 9960; in assay [1] (setting [8]), 10100 and 11600. The figures for the z-score in assay [2] (setting [9]) and in assay [2] (setting [10]) were 0.605 (inactive) and -0.405, respectively. In addition, the remaining NAD in assay [3] was 10 nM (inactive). The luciferase signal in assay [4] was 48 AU (inactive).

For the molecule `OC(CCN1CCCCC1)(c1ccccc1)c1ccccc1`, the figures for the fold change in assay [1] (setting [5]) and in assay [1] (setting [6]) were 0.941 (inactive) and 1.61, respectively. The cell count in assay [1] (setting [7]) is 9230; in assay [1] (setting [8]), 9810. The results for the z-score in assay [2] (setting [9]) and in assay [2] (setting [10]) were -1.04 (inactive) and -0.829, respectively. The remaining NAD in assay [3] is 10 nM (inactive). Further, the luciferase signal in assay [4] is 36 AU (inactive).

Turning to `Cc1ccc2c(Cl)cc(Cl)c(O)c2n1`, the fold change in assay [1] (setting [5]) was 0.915 (inactive) and 0.981 (inactive); in assay [1] (setting [6]), 0.745 and 0.409. Also, the cell count is 9230 and 3330 in assay [1] (setting [7]); 10100 and 3390 in assay [1] (setting [8]). Besides, the results for the z-score in assay [2] (setting [9]) and in assay [2] (setting [10]) were -0.257 (inactive) and -0.123, respectively. Besides, the remaining NAD in assay [3] was 10 nM (inactive). In assay [4], the luciferase signal was 32 AU (inactive).

For the molecule `CCn1cc(C(=O)O)c(=O)c2cnc(N3CCNCC3)nc21`, the fold change in assay [1] (setting [5]) is 0.922 (inactive); in assay [1] (setting [6]) it was 1.25. The results for the cell count in assay [1] (setting [7]) and in assay [1] (setting [8]) were 9710 and 10500, respectively. For the same molecule, the z-score in assay [2] (setting [9]) is 0.675 (inactive); in assay [2] (setting [10]), 0.0409. In addition, the remaining NAD in assay [3] is 10 nM (inactive). In addition, the luciferase signal in assay [4] was 56 AU (inactive).

For `CCN(CC)Cc1cc(Nc2ccnc3cc(Cl)ccc23)ccc1O`, the fold change in assay [1] (setting [5]) is 0.891 (inactive); in assay [1] (setting [6]) it was 1.28. Further, the values for the cell count in assay [1] (setting [7]) and in assay [1] (setting [8]) were 7140 and 8010, respectively. Moreover, the results for the z-score in assay [2] (setting [9]) and in assay [2] (setting [10]) were 0.684 (inactive) and 0.737, respectively. Moreover, the remaining NAD in assay [3] is 10 nM (inactive). The luciferase signal in assay [4] is 60 AU (inactive).

For the molecule `Cc1cc(NC(=O)C2=C(O)c3ccccc3S(=O)(=O)N2C)no1`, the fold change was 0.901 (inactive) and 0.859 (inactive) in assay [1] (setting [5]); 1.1 and 2.9 in assay [1] (setting [6]). Besides, the cell count in assay [1] (setting [7]) is 8700 and 11400; in assay [1] (setting [8]), 9660 and 13300. The z-score is 0.335 (inactive) in assay [2] (setting [9]) and 0.203 in assay [2] (setting [10]). The remaining NAD in assay [3] was 10 nM (inactive). Also, the luciferase signal in assay [4] was 72 AU (inactive).

Turning to `C=C1c2cccc(O)c2C(O)=C2C(=O)[C@]3(O)C(O)=C(C(N)=O)C(=O)[C@@H](N(C)C)[C@@H]3[C@@H](O)[C@H]12`, the fold change was 0.869 (inactive) and 0.999 (inactive) in assay [1] (setting [5]); 1.25 and 1.82 in assay [1] (setting [6]). The cell count is 7110 and 11900 in assay [1] (setting [7]); 8180 and 11900 in assay [1] (setting [8]). Besides, the z-score in assay [2] (setting [9]) was 0.00753 (inactive); in assay [2] (setting [10]), -2.31. Moreover, the remaining NAD in assay [3] is 10 nM (inactive). For the same molecule, the luciferase signal in assay [4] was 40 AU (inactive).
